About 83,000 compounds went through this panel and 20% of them were active in at least one assay; those are over-represented in the sample as a whole.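 The test compound was applied at a single concentration to cells in 96-well plates for 48 hours, and percent growth was recorded.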 Values without a mark were called inactive. Activity calls are given as the source filed them. Rule for the calls: active = growth percent below 10; inactive = the rest.
System: HL-60(TB) leukemia
Experiment: NCI-60 one-dose screen, 48 h (100 = growth as untreated, 0 = no growth, -100 = all killed)
Details: 10 µM unless noted

| Structure (SMILES) | growth |
| --- | --- |
| Brc1ccc(-c2[nH]ncc2-c2c[nH]c3ccccc23)cc1 | 80.7% |
| CCCN1CC(c2ccc(OC)c(OC)c2)=C(c2cn(C(=O)OCC)c3ccccc23)C1=O | 33.2% |
| CCOC(=O)N1C=CC2C=CC1C1C=CC=CC2N1C(=O)OCC (centres undefined) | 104% |
| Cc1ccc(S(=O)(=O)Oc2ccc3c4c(c(=O)oc3c2)CCCCC4)cc1 | 20.4% |
| COc1ccc(C2CC(c3ccc4c(c3)OCO4)=Nc3c(N)ncnc3N2)cc1 (centres undefined) | 99.3% |
| NC(CCl)=NCC12CC3CC(CC(C3)C1)C2 | -30.2% (active) |
| C=CC(CC(c1ccccc1)(c1ccccc1)c1ccccc1)N(CC)CC (centres undefined) | 71.5% |
| CNC(=S)N/N=C/CSC/C=N/NC(=S)NC | 85% |
| CCOC(=O)N1C2CCC(C2)N1C(=O)OCC | 92.4% |
| Clc1ccc(I)c2ccccc12 | 98.1% |
| ClCC#CCSc1ncnc2c1ncn2CC#CCCl | 8.79% (active) |
| CC(C)c1ccc2c(c1)CC[C@H]1[C@](C)(C(=O)OCC#CCN3CCCC3)CCC[C@]21C | 55.5% |
| COc1cc(-c2nc(Nc3nc4ccccc4s3)[nH]c(=O)c2C#N)cc(OC)c1O | 98% |
| COc1cc(C(=C2O[C@@H]([C@H]3COC(C)(C)O3)[C@H]3OC(C)(C)O[C@@H]23)c2cc(OC)c(OC)c(OC)c2)cc(OC)c1OC | 107% |
| O=C1CCC23OC(c4ccccc4N12)C(O)C(O)C3O (centres undefined) | 97% |
| COc1cc2cc(Oc3ccc(NC(=O)Nc4ccc(F)c(C(F)(F)F)c4)cc3)c(C)nc2cc1OCCN1CCOCC1 | 19.3% |
| CN=C1C=CC(=C(c2ccc(N(C)C)cc2)c2ccc(N(C)C)cc2)C=C1 | -1.23% (active) |
| Nc1cc(-c2ccncc2)c[nH]c1=O | 87.6% |
| CC(=O)c1c[nH]c2ccc(-c3ccnc(Nc4ccc(NC(=O)C5CCCC5)c(CN5CCOCC5)c4)n3)cc12 | -31.5% (active) |
| COc1cc2c(cc1OCCCCCN1CCN(c3ncnc4ccccc34)CC1)N=CC1CCCN1C2=O (centres undefined) | -25.8% (active) |
| CCOCCOCCOCCOCCOCCOCCOCCOCCOCCO (tested in a mixture with another compound) | -54.9% (active) |
| O=C(Nc1ccccc1O)c1ccc(Oc2cccc(C(=O)Nc3ccccc3O)c2)cc1 | -40.4% (active) |

| Structure (SMILES) | growth |
| --- | --- |
| CC(C)CSc1nc(N)nc2c1ncn2C1OC(CO)C(O)C1O (centres undefined) | 113% |
| COc1ccc(/C(C)=C(\c2ccc(OCCN3CCCCCC3)cc2)c2ccc(OC(=O)c3ccccc3)cc2)cc1 | 31.2% |
| CCNC(=O)Oc1ccc(/C(=C(/CC)Cc2ccccc2)c2ccc(OCCN3CCOCC3)cc2)cc1 | 5.28% (active) |
| CCC(C)(C)C(=O)O[C@H]1C[C@@H](C)C=C2C=C[C@H](C)[C@H](CC[C@@H]3CC=CC(=O)O3)[C@H]21 | 5.76% (active) |
| Oc1ccc(Br)cc1Sc1cc(Br)ccc1O | 27.9% |
| CN1C(=O)NC(Cc2c[nH]c3c(Cl)cccc23)C1=O (centres undefined) | 98.6% |
| CCOC(=O)c1c2c(n3c1NCC3)-c1ccccc1C2=O | 86.8% |
| c1ccc(OCCC[P+](c2ccccc2)(c2ccccc2)c2ccccc2)cc1 | -57.3% (active) |
| COc1cc2oc(-c3cccc(C(=O)Nc4ccc(C#N)cc4)c3)cc(=O)c2c(O)c1OC | 136% |
| C#CCN1C(=O)c2ccccc2N(CC#C)C12CCN(Cc1cn(CC(=O)Nc3ccccc3C(N)=O)nn1)CC2 | 86.6% |
| O=C(Nc1ccccc1)Nc1ccc(C(=O)/C=C/c2ccc(N3CCCC3)cc2)cc1 | 35.2% |
| O=S(=O)(O)C(Nc1ccccc1)c1ccccc1 (centres undefined) | 87.2% |
| CCN(CC)c1ccc(N=C2C=CC(=O)C=C2NC(C)=O)cc1 | 55.3% |
| O=C1c2c(c3c4ccccc4n(CCCCCCBr)c3c3[nH]c4ccccc4c23)C(=O)N1O | -41.7% (active) |
| CCCCCCCCNc1cccc2c1C(=O)c1ccccc1C2=O | 73% |
| COc1ccc(-c2cn3ccnc3c(-c3ccc4ncn(C5CCCCC5)c4c3)n2)cc1 | 1.36% (active) |
| COc1ccc(C(=O)Nc2cccc(C3CCc4c(cc(OC)c(OC)c4OC)O3)c2)cc1 (centres undefined) | 10.7% |
| O=C(NCc1ccc(Cn2c(=O)sn(-c3ccc(Cl)cc3)c2=O)cc1)OCc1ccc2c(Cl)cc(Cl)c(O)c2n1 | 56.3% |
| CCCC(=O)OCC1OC(n2cnc3c(=S)nc(N)[nH]c32)C(OC(=O)CCC)C1OC(=O)CCC (centres undefined) | 13.2% |
| COc1cc2cc3c(nc2cc1OC)CCN3Cc1ccc(NC(=O)Nc2cc(C(F)(F)F)cc(C(F)(F)F)c2)cc1 | 81.5% |
| NC(=O)c1c(NC(=O)c2ccc3ccccc3c2)sc2c1CCC(=O)C2 | 50.9% |
| Clc1ccc2[nH]cc(-c3cncn3CCc3ccccc3)c2c1 | 45.1% |

| Structure (SMILES) | growth |
| --- | --- |
| Clc1ccc2nc(-c3ccc(-c4ccc(/C=N/NC5=NCCN5)cc4)s3)cn2c1 | 98.1% |
| CN([N-]C(=O)CC(=O)[N-]N(C)C(=S)c1ccccc1)C(=S)c1ccccc1.[Cu+2] | -15.6% (active) |
| CCCNS(=O)(=O)c1ccc(Cl)cc1 | 105% |
| COc1ccc(-c2nn(-c3ccccc3)cc2/C=C/C(=O)OCc2cn(-c3ccc(F)c(Cl)c3)nn2)cc1 | 83.3% |
| CN(C)C(=O)c1cc2cnc(Nc3ccc(-c4csc5c(=O)cc(N6CCOCC6)oc45)cc3)nc2n1C1CCCC1 | -46.7% (active) |
| CCCCn1c(Cc2ccc(Cl)cc2)nc2cc(OC)c(OC)cc2c1=O | 53.7% |
| NC(=O)c1ccc2c(c1)OCO2 | 103% |
| COC(=O)/C(=C\c1ccc(OC)cc1)C(=O)N1c2ccccc2Sc2ccccc21 | 16.5% |
| N#Cc1c(NC(=O)c2ccccc2I)sc2c1CCCC2 | 12.6% |
| O=C1/C(=C/c2ccccc2)CN(CCC(=O)N2C/C(=C\c3ccccc3)C(=O)/C(=C/c3ccccc3)C2)C/C1=C\c1ccccc1 | 48% |
| N#Cc1cnc2cc(OC[C@@H](O)CO)c(NC(=O)C3CCCC3)cc2c1Nc1ccc(OCc2cccc(F)c2)c(Cl)c1 | -28.8% (active) |
| CCOC(=O)c1c(C)oc2ncnc(N3CCN(C(=O)COc4ccc(SC)cc4)CC3)c12 | 97.2% |
| C=CCNC(=O)Cc1c(-c2ccc(OC)cc2)oc2c(OC)c3c(c(OC)c12)OCO3 | 102% |
| CCC(C)(C)c1ccc(Nc2ccc(Nc3ccc(C(C)(C)CC)cc3)cc2)cc1 | 47.5% |
| CCCSc1nc(N)nc2nc[nH]c12 | 74.6% |
| Nc1[nH]nc(Nc2ccccc2)c1-c1nc2ccccc2s1 | 16.6% |
| CCOC(=O)C1=C(C)C(Cl)=N/C1=C\c1[nH]c(Cl)c(C)c1C(=O)OCC | 95% |
| COc1cc2c(-c3cc4c(cc3CNCCc3ccc5c(c3)OCO5)OCO4)cccc2c(OC)c1O | 71.3% |
| COc1ncnc2c1cnn2C | 114% |
| Nc1cc(N)c(N=Nc2ccc(S(=O)(=O)O)cc2)cc1N=Nc1ccc(-c2ccc(N=Nc3ccc(O)c(C(=O)O)c3)cc2)cc1 | 111% |

From PubChem BioAssay (NCI)
